# Most compounds without a hit are left out; they make up all but 3.2% or so of the library.
# PG9 binder = binders of HIV-1 gp120 antibody PG9, primary screen, biochemical, TR-FRET | HIV-1 gp120 / PG9 antibody interaction | TR-FRET gp120-PG9 antibody binding | inhibition, % at 6.7 µM | hit rate 0.43% among 360,000 | AID 624416, 2012; in the data active means inhibition above about 8.5%
# rCAG binder-1 = binders of r(CAG) RNA repeats, primary screen, biochemical, fluorescence | AID 651821, 2012 | r(CAG) RNA repeat, TO-PRO-1 dye displacement fluorescence | hit rate 1.3% among 370,000 | inhibition, % at 3 µM;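 active means inhibition above the plate cutoff, the mean of all test compounds on that plate plus 3 SD, cut at about 35% in these data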;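 further: 0% = DMSO alone and 100% = 100 µM mitoxantrone as full dye displacement; higher means more dye released from RNA so lower well fluorescence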
# MsrA inhibitor = bovine MsrA enzyme inhibitors, primary screen, biochemical, absorbance, HTS | Methionine sulfoxide reductase A (Bos taurus) | hit rate 0.75% among 360,000 | purified bovine MsrA, absorbance read-out | AID 651718, 2012 | inhibition, % at 15.5 µM; in the data active means inhibition above about 4.5%;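 further: 0% = vehicle wells with enzyme and 100% = reference inhibitor wells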
# MsrA act = bovine MsrA enzyme activators, primary screen, biochemical, absorbance, HTS | Methionine sulfoxide reductase A (Bos taurus) | purified bovine MsrA, absorbance read-out | activation, % at 10.6 µM | hit rate 0.3% among 360,000 | AID 602163, 2012; in the data active means activation above about 7.5%;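 further: 0% = vehicle and 100% = reference activator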
# sPLA2-III inh = human group III sPLA2 inhibitors, primary screen, biochemical, QFRET, BODIPY PC-A2 liposome substrate; QFRET BODIPY PC-A2 liposome hydrolysis, fluorescence; hit rate 0.56% among 370,000; inhibition, % at 12.2 µM; Group 3 secretory phospholipase A2 (Homo sapiens), Q9NZ20;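 active means inhibition above mean plus 3 SD of compounds lying within the high and low control bounds, cut at about 19% in these data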;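 further: 0% = median of test compound wells and 100% = no enzyme DMSO wells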
# Target sequence (Q9NZ20 whole entry, looked up): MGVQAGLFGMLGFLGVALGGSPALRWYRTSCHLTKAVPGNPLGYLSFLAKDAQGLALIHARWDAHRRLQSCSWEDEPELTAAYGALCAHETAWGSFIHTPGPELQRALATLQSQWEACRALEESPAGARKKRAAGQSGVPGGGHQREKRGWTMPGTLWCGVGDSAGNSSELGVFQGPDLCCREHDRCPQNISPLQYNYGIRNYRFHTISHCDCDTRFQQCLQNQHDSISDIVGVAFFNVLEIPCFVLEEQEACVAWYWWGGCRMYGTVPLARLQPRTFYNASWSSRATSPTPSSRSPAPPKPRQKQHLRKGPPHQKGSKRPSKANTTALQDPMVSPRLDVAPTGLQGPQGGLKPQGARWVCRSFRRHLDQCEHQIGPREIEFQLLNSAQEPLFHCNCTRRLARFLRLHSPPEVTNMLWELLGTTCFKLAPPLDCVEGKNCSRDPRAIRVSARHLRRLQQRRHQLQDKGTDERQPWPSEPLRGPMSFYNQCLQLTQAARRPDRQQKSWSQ
# rCAG binder conf = small molecules binding CAG repeat RNA – biochemical, fluorescence, confirmation; shares compounds with rCAG binder-1; r(CAG) RNA repeat, TO-PRO-1 dye displacement fluorescence; inhibition, % at 3 µM; hit rate 70% among 4,300;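 active means inhibition above a per-plate cutoff, the mean inhibition of sample wells plus 3 SD, cut at about 35% in these data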;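 further: loss of TO-PRO-1 fluorescence as compound displaces dye from 1x1 AA loop RNA; 0% = DMSO only wells and 100% = 100 µM mitoxantrone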
# DNA CAG counter = displacement of TO-PRO-1 from CAG DNA duplex, counter-screen for rCAG RNA repeat binder project, biochemical, fluorescence, TO-PRO-1 dye, d(CAG) DNA oligo; shares compounds with rCAG binder-1; d(CAG) DNA oligo TO-PRO-1 dye displacement; inhibition, % at 3 µM; hit rate 94% among 4,300; AID 652068, 2013;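 active means inhibition above its plate's cutoff, the mean test-well inhibition plus 3 SD, cut at about 4.8% in these data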;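 further: 0% = DNA dye mix with DMSO and 100% = 100 µM mitoxantrone; hits displace the dye from DNA and so lower well fluorescence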
# DNA CAG DR = inhibitors of DNA CAG/GTC TO-PRO-1 complex, dose response, counter-screen for rCAG RNA repeat binder project, biochemical, fluorescence, TO-PRO-1 dye | shares compounds with rCAG binder-1 | DNA CAG/GTC duplex TO-PRO-1 dye displacement fluorescence | IC50, µM | hit rate 20% among 250 | AID 686960, 2013; in the data active means IC50 below about 10 µM
# dCAG DNA bind = TO-PRO-1 dye complex inhibitors on d(CAG) DNA, dose response, counter-screen, biochemical, fluorescence, late stage. shares compounds with rCAG binder-1. d(CAG) DNA duplex TO-PRO-1 dye displacement. IC50, µM. hit rate 80% among 30
# rCAG binder-2 = molecules binding r(CAG) RNA repeats, late stage dose response, late-stage follow-up, biochemical, fluorescence, dose response, powder samples; shares compounds with rCAG binder-1; r(CAG) RNA TO-PRO-1 dye displacement; hit rate 100% among 30; IC50, µM
# An asterisk follows results filed as active; i = inactive; · = no result given. Unless noted, how the calls were made is not given here.
SMILES,PG9 binder,rCAG binder-1,MsrA inhibitor,MsrA act,sPLA2-III inh,rCAG binder conf,DNA CAG counter,others
COC(=O)C1=C(C)N(Cc2ccc(C(F)(F)F)cc2)C(=NCc2ccccc2C(F)(F)F)NC1c1cccc(Cl)c1 (stereo not given),1,1,0,·,9,·,·,
COc1ccc([C@@H]2CC=C(C(=O)O)[C@H](c3ccc(F)cc3)N2S(=O)(=O)c2ccccc2C)cc1,-3,59*,0,-1,-8,45*,13*,
Cc1cc(C)cc(C(=O)OCCN(C)C2CN(Cc3cn(Cc4ccccc4F)nn3)S(=O)(=O)C2)c1 (stereo not given),·,-1,·,·,-12,·,·,
CS(=O)(=O)N(Cc1ccccc1)c1ccc(C(=O)Nc2ccccc2C(=O)O)cc1,-1,65*,0,0,-36,57*,13*,
CCOC(=O)c1c(NC(=O)CSc2nnc(C)c(=O)[nH]2)sc2c1CCCC2,-2,69*,2,-2,-11,66*,20*,
O=C(CSc1nnnn1-c1cccc2ccccc12)NC(C(=O)O)(c1ccccc1)c1ccccc1,-2,46*,0,-2,-24,36*,10*,
CC(C)(C)c1ccc(NC(=O)COC(=O)c2ccc(NS(=O)(=O)c3ccc(F)c(F)c3)cc2)cc1,-2,70*,1,-8,-111,67*,24*,
COc1ccc(NS(=O)(=O)c2ccc(-n3nnc4ccccc43)c([N+](=O)[O-])c2)cc1,4,19,0,0,-32,·,·,
O=C(N/N=C\c1cn[nH]c1-c1ccccc1)c1ccc([N+](=O)[O-])cc1,-2,1,3,-1,-3,·,·,
NC(=O)c1sc(-c2ccsc2)cc1NS(=O)(=O)c1ccc(C(F)(F)F)cc1,-2,56*,0,-5,-34,77*,30*,DNA CAG DR=7*;dCAG DNA bind=4.4*;rCAG binder-2=1.5*
COc1ccc(NC(=O)CSc2nnc(NC(C)=O)s2)c([N+](=O)[O-])c1,-1,55*,-1,-4,3,2,0,
C/C(=N\N=C(/N)SC1CC(=O)N(c2cccc(Cl)c2)C1=O)c1cccs1 (stereo not given),-1,54*,1,-4,-58,73*,29*,DNA CAG DR=i
O=C(Nc1ccc(F)c(Cl)c1)c1ccc2sc([C@H]3C[C@H](O)[C@@H](CO)O3)nc2c1,-1,6,1,-1,0,·,·,
Cc1ccc(Cn2cc(COC(=O)Nc3ccc(F)cc3)nn2)cc1,·,-1,·,·,-16,·,·,
Cc1ncc(CO)c2c1Oc1nc(-c3ccccc3)nc(SCC(=O)Nc3cccc(O)c3)c1C2,-1,58*,0,-2,5,30,17*,
O=C(Nc1scc(-c2ccccc2)c1C(=O)O)c1ccc(F)cc1,-2,36*,2,-1,-8,23,5.0*,
O=C(O)CSc1nc(-c2ccccc2)nc2c1oc1ccccc12,0,59*,3,-10,-21,48*,14*,
O=C(O)CCN1C(=O)/C(=C/c2ccc(-c3nc4ccccc4s3)o2)SC1=S,1,55*,1,1,2,85*,53*,
Cc1noc(NS(=O)(=O)c2ccc(NC(=O)COc3ccc(Cl)cc3Cl)cc2)c1C,0,77*,0,-11,-41,70*,22*,DNA CAG DR=i;dCAG DNA bind=3.6*;rCAG binder-2=1.3*
COc1ccc(-c2cc(C(=O)NNC(=S)NC(=O)c3c(-c4ccccc4)noc3C)[nH]n2)cc1,0,70*,2,-1,24*,75*,33*,DNA CAG DR=i;dCAG DNA bind=i;rCAG binder-2=0.99*
CC(C)(C)c1ccc(CC(=O)N2CCC2(C)C(=O)NS(=O)(=O)c2ccccc2Cl)cc1 (stereo not given),-1,41*,0,0,-13,34,8.3*,
CCN(CC)C(=O)COc1ccc2c3c(c(=O)oc2c1C)CCCC3,-2,-3,1,-4,-2,·,·,
COC(=O)CNC(=O)c1ccccc1,1,2,0,-1,6,·,·,
CCOc1ncccc1C(=O)Nc1cc(S(=O)(=O)N2CCCCC2)ccc1Cl,1,1,0,-2,3,·,·,
CCc1ccc(Nc2nc(C)cc(C)n2)cc1,-1,1,0,-2,1,·,·,
SMILES,PG9 binder,rCAG binder-1,MsrA inhibitor,MsrA act,sPLA2-III inh,rCAG binder conf,DNA CAG counter,others
O=C(O)CC(C(=O)O)N1C(=O)/C(=C/C=C/c2ccco2)SC1=S (stereo not given),-3,34,0,-7,-6,·,·,
COCCCNC(=O)c1cccs1,0,2,1,-1,0,·,·,
O=C(NC1CC1)c1c[nH]c2ccc(S(=O)(=O)Nc3cccc(C(F)(F)F)c3)cc2c1=O,-2,36*,2,2,-19,30,6.0*,
N#Cc1c(SCC(=O)Nc2cccc(C(F)(F)F)c2)sc2c(O)cc(=O)[nH]c12,-3,52*,2,-3,6,35*,15*,
COc1ccc([C@@H]2CC=C(C(=O)O)[C@H](c3ccc(C)cc3)N2S(=O)(=O)c2ccccc2C)cc1,-1,66*,-1,-3,-13,63*,26*,
Cn1c(SCC(=O)Nc2nccs2)nnc1-c1ccc(S(=O)(=O)N2CCCC2)cc1,-1,-4,1,-3,2,·,·,
Cc1ccc(NC(=S)NNC(=O)CSc2nc3sc4c(c3c(=O)n2-c2ccccc2)CCCC4)cc1,·,52*,·,·,-1,59*,22*,
CC(C)=CC(=O)Nc1ccc(S(=O)(=O)Nc2onc(C)c2C)cc1,-2,3,0,-2,1,·,·,
Oc1ccc(Nc2ccccc2F)c2cccnc12,·,·,·,·,0,·,·,
O=C(Nc1sc2c(c1C(=O)O)CCCCC2)c1cccs1,0,36*,3,4,-7,19,4.7*,

# Source: PubChem
